# Bioassay records deposited in PubChem BioAssay by National Center for Advancing Translational Sciences (NCATS).
# FLuc inh = inhibitors of firefly luciferase. P08659. purified firefly luciferase, luminescence, 8 min. Potency, µM (top dose mostly 57.1 µM), inactives show top-dose activity change, negative = inhibition, most hits filed as inhibitors. 72,000 compounds, 2.2% hits; note: % is set by controls: 0 for no effect and ±100 for the full control effect; nearly all actives have a fitted effect of over 40% in size
#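 Firefly luciferase (PKLight detection mix) with 10 uM ATP in pH 7.2 imidazole buffer (KCl, MgCl2, Tween 20, BSA). Compounds tested across a concentration series (qHTS). Luminescence read after 8 min at ambient temperature.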
# Peg3 imprint = genomic imprint erasure induction | mouse ES Peg3-LacZ reporter, beta-gal luminescence, 40 h | Potency, µM (top dose mostly 60.7 µM), for inactives: at the top dose activity change, positive = activation, usual class: activators | 110,000 compounds, 0.02% hits
#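 Gelatin-coated wells received 300 freshly trypsinized female ES cells with a Peg3LacZ-Neo reporter on the maternal allele, then incubated 40 hours at 37C. BetaGlo was added for 5 minutes at room temperature before a single luminescence read.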
# p53ts 39C kill = p53ts cell cytotoxicity, nonpermissive temperature; H1299-p53A138V viability at 39C, ATP luminescence, 24 h; Potency, µM (doses to about 46.1 µM), for inactives: at the highest dose activity change, negative = cell killing, usual class: cytotoxic; 130,000 compounds, 1.5% hits; AID 902; note: % is set by controls: 0 for no effect and ±100 for the full control effect; nearly all actives have a fitted effect of over 55% in size
# p53ts 32C tox = kills p53ts cells at the permissive temperature; H1299-p53A138V at 32C, ATP luminescence viability, 24 h; Potency, µM (titrated, usually from 46.1 µM), for the others: at the highest dose activity change, negative = cytotoxicity, most hits filed as cytotoxic; 130,000 compounds, 0.93% hits; AID 924;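 note: 0% = DMSO and -100% = full killing by reference compound; nearly all actives have a fitted effect of over 55% in size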
#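 H1299-p53 A138V cells (temperature-sensitive p53) exposed 24 h to up to 46 uM compound at 32C, where p53 is wild-type in conformation. Viability read as ATP luminescence and normalised to DMSO and 100 uM tamoxifen. AC50 fitted with the Hill equation.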
# Tau fil binding = binders of human tau filaments. P10636. recombinant tau filaments, thioflavin S fluorescence, 15 h; filaments grown with octadecylsulfate alongside compound. Potency, µM (highest dose often 57.1 µM), without a hit: at the highest dose activity change, negative = inhibition. 71,000 compounds, 2% hits;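 note: % is set by controls: 0 for no effect and ±100 for the full control effect; actives lower thioflavin S fluorescence by blocking filaments or displacing dye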
# Target sequence (P10636 whole entry, looked up): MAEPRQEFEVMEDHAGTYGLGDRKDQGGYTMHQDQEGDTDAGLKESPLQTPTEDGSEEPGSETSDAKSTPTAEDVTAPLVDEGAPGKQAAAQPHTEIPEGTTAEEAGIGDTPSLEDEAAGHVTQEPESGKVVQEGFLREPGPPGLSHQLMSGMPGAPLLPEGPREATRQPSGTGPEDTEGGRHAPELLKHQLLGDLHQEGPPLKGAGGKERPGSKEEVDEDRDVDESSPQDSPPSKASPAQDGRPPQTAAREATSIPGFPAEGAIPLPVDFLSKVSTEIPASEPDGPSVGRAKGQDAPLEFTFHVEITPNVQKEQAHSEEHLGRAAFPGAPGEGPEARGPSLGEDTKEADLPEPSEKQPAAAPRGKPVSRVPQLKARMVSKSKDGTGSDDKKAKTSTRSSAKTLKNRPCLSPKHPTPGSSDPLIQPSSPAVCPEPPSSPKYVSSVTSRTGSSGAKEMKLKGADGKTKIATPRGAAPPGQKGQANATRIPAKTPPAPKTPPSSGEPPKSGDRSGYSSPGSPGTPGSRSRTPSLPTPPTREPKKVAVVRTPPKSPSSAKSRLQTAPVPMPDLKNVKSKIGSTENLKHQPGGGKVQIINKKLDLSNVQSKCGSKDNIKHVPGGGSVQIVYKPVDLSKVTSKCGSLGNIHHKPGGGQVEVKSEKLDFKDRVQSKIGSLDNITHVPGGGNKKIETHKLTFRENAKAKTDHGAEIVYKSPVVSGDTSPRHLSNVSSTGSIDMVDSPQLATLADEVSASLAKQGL
#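 Assay mix: 1 uM His-tagged tau, 30 uM sodium octadecylsulfate, thioflavine S dye in HEPES/NaCl/DTT buffer. Compound is added prior to the inducer. Fluorescence after 15 h at 37 C.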
# * marks the source's active call; other numbers are inactive results; i = inactive; ? = inconclusive; nt = not tested or not shown; [ ] = another dose, or the depositor's remark. Only some compounds are listed: those with a hit (about 3.4% of all), similar ones and a draw of the others. Calls come from the whole dose curve; as a rule, active = well fitted curve in the direction sought with a large enough effect; inconclusive = small, poorly fitted or top-dose-only effect, or another doubt; inactive = no such curve, though single readings can be large; an effect the other way counts as inactive or inconclusive. Potency is the fitted concentration of half-maximal effect.
SMILES,FLuc inh,Peg3 imprint,p53ts 39C kill,p53ts 32C tox,Tau fil binding
Cc1ccc2nc(-c3cccc(S(=O)(=O)N(C)C)c3)cn2c1,13µM*,-18%,?,?,12%
CN(CCCNC(=O)c1cc2c(Cl)nc3ccccc3c2s1)Cc1ccccc1,nt,-8%[10.9 µM],?,3%,nt
O=C(Nc1cccnc1)c1coc(=O)c2ccccc12,-1%,-7%,2%,2%,3%
CCOc1ccccc1C1CC(=O)Nc2c1c(=O)n(C)c1ncnn21 (configuration not stated),nt,9%[10.9 µM],5%,-4%,nt
c1coc(C2Nc3ccccc3-c3nc4ccccc4n32)c1 (configuration not stated),?,-73%,-23%,-29%,-4%
C[C@@H]1NC(=O)[C@@H](C)COC(=O)[C@H](C)NC(=O)[C@@H](C)COC1=O,2%[11.4 µM],nt,-1%[9.22 µM],-3%[9.22 µM],nt
CC(=O)N[C@H](Cc1ccc(O)cc1)C(=O)O,1%[11.4 µM],-3%[10.9 µM],5%[9.22 µM],1%[9.22 µM],-9%[11.4 µM]
O=C(Nc1ccc(C(F)(F)F)cc1)C1(c2cccs2)CCOCC1,nt,13%[10.9 µM],14%,-6%,nt
COCCCNC(=O)Cn1c(=O)n(CCCC(=O)NCc2ccc(C)cc2)c(=O)c2ccccc21,nt,-14%[10.9 µM],-24%,13%,nt
c1ccc(-c2ccc(-c3ccccn3)nn2)nc1,13µM*,-89%,10µM*,13µM*,-2%
Cn1cccc1C(=O)OCC(=O)c1cc2ccccc2o1,25µM*,-9%,-2%,-1%,16µM*
O=C(Nc1ccc(N2CCN(C(=O)c3ccccc3)CC2)c(Cl)c1)c1ccco1,1%,-21%,?,-3%,10%
COc1cc(OC)cc(C(=O)Nc2cc(-c3nc4ccccc4s3)ccc2OC)c1,nt,5%[10.9 µM],-5%,-10%,nt
CCCCS(=O)(=O)/C=C\C=C/S(=O)(=O)CCCC,-14%,-51%,?,20µM*,10%
O=C(O)c1ccc2nc(-c3cc4cccc(O)c4oc3=O)[nH]c2c1,nt,-96%[10.9 µM],?,10µM*,nt
COc1cc(COc2cc(N)c(Cl)cc2C(=O)CCC2CCN(CCNS(C)(=O)=O)CC2)cc(OC)c1,-1%,-21%,32µM*,32µM*,101%
O=C(CSc1ccc2nnc(-c3ccc(F)cc3)n2n1)N1CCOCC1,1%,-3%,3%,9%,-20%
O=C(NCCOc1ccccc1)c1ccc2c(c1)OCO2,6.3µM*,-83%,?,?,3%
COc1cccc(C(=O)NC2CC3CCCC(C2)N3CC(=O)Nc2ccc(N(C)C)cc2)c1 (configuration not stated),-5%,nt,-1%,-8%,13µM*
COC(=O)CCn1nnc(-c2ccc(C(C)C)cc2)n1,13µM*,-46%,?,?,-1%
Cc1ccc(NC(=O)CSc2c3c(nc4ccccc24)CCCC3)cc1F,nt,8%[10.9 µM],16µM*,?,nt
O=C(Nc1ccc(F)c(F)c1)c1ccc2c(c1)OCO2,?,-71%,-18%,-25%,9%
Cc1cc(N2CCCCC2)n2nc(C)c(-c3ccccc3)c2n1,-1%,-19%,4%,-3%,-14%
COc1ccc2c(c1)sc(N)[n+]2Cc1cc(C)cc2cccnc12,nt,nt,11µM*,-9%,nt
COc1ccccc1-c1cc(C(F)(F)F)nc(S(=O)(=O)CCCC(=O)Nc2ccc(F)c(Cl)c2)n1,nt,-21%[10.9 µM],?,?,nt
SMILES,FLuc inh,Peg3 imprint,p53ts 39C kill,p53ts 32C tox,Tau fil binding
O=C(Nc1ccc2oc(-c3ccc4ccccc4c3)nc2c1)c1ccccc1F,nt,-3%[10.9 µM],21%,-8%,nt
CCOc1ccc2c(c1)sc(N)[n+]2Cc1cc(C)cc2cccnc12,nt,nt,-14%,-7%,nt
CCN(CC)CCCN1C(=O)c2oc3ccccc3c(=O)c2C1c1cccnc1 (configuration not stated),2%,-13%,15%,8%,13%
Cc1ccc(OCCSc2nc3ccc(NC(=O)COc4ccc(F)cc4)cc3s2)cc1,nt,-10%[10.9 µM],10µM*,0%,nt
CC(=O)Oc1ccc2c(c1C(C)C)CCC1C(C)(C)CCC[C@@]21C (some centres not stated),nt,-20%,13µM*,?,nt
CCCN(CCC)S(=O)(=O)c1ccc(C(=O)Nc2nnc(CSC)o2)cc1,1%,-21%,?,-26%,6%
CCCCCn1c(=N)n(CC(O)COc2ccccc2OC)c2ccccc21 (configuration not stated),2%,5%,20µM*,?,i
COc1cc(-c2ccc(N=C=O)c(OC)c2)ccc1N=C=O,nt,-4%,9%,-19%[1.84 µM],16µM*
Cc1onc(-c2ccccc2)c1C(=O)OCC(=O)c1ccccc1,0%,-6%,8%,-8%,0%
COc1ccc(N(Cc2ccccc2)C(=O)c2nc(S(C)(=O)=O)ncc2Cl)cc1,nt,-38%[10.9 µM],4µM*,7.9µM*,nt
O=C1c2ccccc2C(=O)C12Cc1ccccc1N1CCN(c3ccccc3)CC12 (configuration not stated),0%,10%,-2%,-3%,10µM*
CCN(CC)CCOC(=O)c1ccc(NC(=O)c2nn(-c3ccc(C)cc3)c(=O)c3c2c2ccccc2n3C)cc1,nt,-31%[10.9 µM],4µM*,4µM*,nt
Cc1ccc(Oc2c(C(F)(F)F)oc3cc(OCC(=O)NC4CCCCC4)ccc3c2=O)cc1,nt,-12%[10.9 µM],?,-2%,nt
Nc1c(-c2ccc(Cl)cc2)nnn1-c1ccccc1,10µM*,-52%,?,?,-3%
N#CC(C(=O)NCCc1ccccc1)c1nc2ccccc2nc1N1CCOCC1 (configuration not stated),-2%,3%,5%,1%,2.5µM*
CC1CN(c2nc3ccccn3c(=O)c2/C=C(\C#N)S(=O)(=O)c2ccccc2)CC(C)O1 (configuration not stated),0%,-11%,9%,0%,20µM*
CC(=O)Nc1nc(C)nc(-c2ccccc2OC(C)=O)n1,4%,-6%,-2%,-3%,-5%
CCn1cc(C(=O)N2CCN(c3ccc(C)cc3)C(C)C2)c(=O)c2cc(S(=O)(=O)N3CCCC3)ccc21 (configuration not stated),nt,-7%[10.9 µM],15%,3%,nt
Cc1nn(Cc2ccc(Cl)c(Cl)c2)c(C)c1NC(=O)c1cc(-c2ccc3c(c2)OCO3)on1,0%,-42%,?,20µM*,i
O=C1OC(c2ccc(O)c(-c3ccccc3)c2)(c2ccc(O)c(-c3ccccc3)c2)c2c(Cl)c(Cl)c(Cl)c(Cl)c21,3%[11.4 µM],-9%[10.9 µM],8%[9.22 µM],3%[9.22 µM],2%[11.4 µM]
COc1cccc(C(=O)Nc2ccc(NC(=O)C(C)(C)C)cn2)c1,4µM*,-83%,3.2µM*,4µM*,-6%
CCOCCCn1c(=N)c(C(=O)NCc2ccc3c(c2)OCO3)cc2c(=O)n3ccccc3nc21,5%,-5%,-7%,0%,5µM*
Cc1cccc(NC(=O)Cn2nnc(-c3cccs3)n2)c1C,-3%,-26%,-26%,13%,13µM*
O=C(Nc1ccc2nc(SCC(=O)N3CCc4ccccc43)sc2c1)c1cccc(F)c1,nt,-18%[10.9 µM],-20%,3%,nt
COc1ccc(C(=O)COC(=O)c2cccc(NC(=O)c3ccc(OC)c(OC)c3)c2)cc1,nt,-75%[10.9 µM],16µM*,?,nt
CCOC(=O)c1cccc(NC(=O)c2cccs2)c1,-27%,-30%,-4%,-10%,5%
COc1ccc2c(c1)C(c1cc(OC)c(OC)c(OC)c1)CC(=O)O2 (configuration not stated),nt,3%,nt,nt,nt
CC/C=C\CC[C@H](OC(=O)c1ccc(Br)cc1)C1=CCCCC1=O,0%[11.4 µM],nt,-8%[9.22 µM],-1%[9.22 µM],nt
